Most compounds without a hit are left out; they make up all but 21% or so of the library.
TDP1 cell CPT – qHTS for Inhibitors of human tyrosyl-DNA phosphodiesterase 1 (TDP1): qHTS in cells in presence of CPT. chicken DT40 Tdp1-/-;hTDP1 cells + 20 nM CPT, ATP luminescence, 48 h. Potency, µM (series often up to 46.2 µM), inactives show at the highest dose activity change, negative = growth inhibition, most hits filed as inhibitors. 12% of 420,000 active; note: potency is the fitted concentration of half-maximal effect; % is set by controls: 0 for no effect and ±100 for the full control effect; nearly all actives have a fitted effect of over 55% in size
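Chicken DT40 Tdp1-/- cells stably complemented with human TDP1 were seeded at 400 cells/well in medium containing 20 nM camptothecin, exposed to pin-transferred compounds, and grown at 37 °C for at least 48 hr. Viability was read as ATP luminescence.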
DRD3 agonist – qHTS of D3 Dopamine Receptor Agonist: qHTS; D(3) dopamine receptor (Homo sapiens), P35462; D3R DiscoveRx beta-arrestin cells, luminescence, 90 min; max activation, %; 0.58% of 410,000 active; AID 652048, 2013; in the data active = max activation above about 30%; note: 0% is about no effect
Target sequence (P35462 whole entry, looked up): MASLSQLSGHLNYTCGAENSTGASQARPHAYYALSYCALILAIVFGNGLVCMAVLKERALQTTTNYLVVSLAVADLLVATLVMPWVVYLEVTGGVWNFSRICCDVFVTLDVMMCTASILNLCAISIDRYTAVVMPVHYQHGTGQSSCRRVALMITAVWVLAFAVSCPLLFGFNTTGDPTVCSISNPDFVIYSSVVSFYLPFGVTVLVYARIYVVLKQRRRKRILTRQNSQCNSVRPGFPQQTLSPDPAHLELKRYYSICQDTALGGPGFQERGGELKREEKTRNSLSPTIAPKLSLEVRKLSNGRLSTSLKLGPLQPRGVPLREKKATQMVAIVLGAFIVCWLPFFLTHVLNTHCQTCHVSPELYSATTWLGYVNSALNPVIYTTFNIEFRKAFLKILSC
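Cells at 1500/well, incubated overnight, then treated with pinned compounds (dopamine as control) for 90 min at 37 degrees C. DiscoveRx reagent added for 30 - 60 minutes at room temperature; luminescence read.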
DT40 TDP1 no CPT – qHTS for Inhibitors of human tyrosyl-DNA phosphodiesterase 1 (TDP1): qHTS in cells in absence of CPT | Potency, µM (highest dose often 46.2 µM), inactives show top-dose activity change, negative = growth inhibition, hits mostly inhibitors | DT40 Tdp1-/- hTDP1 cells, no CPT, ATP luminescence, 48 h | 15% of 420,000 active; note: potency is the fitted concentration of half-maximal effect; % is set by controls: 0 for no effect and ±100 for the full control effect; nearly all actives have a fitted effect of over 55% in size
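Seeded 400 DT40-hTDP1 cells/well (vehicle DMSO, no 20 nM CPT); pinned compounds; ≥48 hr at 37 °C; CellTiter-Glo luminescence as viability measure.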
D3 antag – qHTS of D3 Dopamine Receptor Antagonist: qHTS. AID 652054, 2013. max response, negative = inhibition, %. D3R cells, DiscoveRx beta-arrestin luminescence, antagonist mode; active compounds read low. 2.5% of 360,000 active; in the data active = max response below about -50%; inconclusive = no clear call, values can overlap the other calls; note: % is set by controls: 0 for no effect and ±100 for the full control effect
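Cells expressing the human receptor were seeded at 1500 cells/well, incubated overnight at 37 degrees C in 5% CO2, then exposed to library compounds with dopamine controls for 90 minutes at 37 degrees C before luminescent detection.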
IL-1B inflam inh – qHTS for Inhibitors of Inflammasome Signaling: IL-1-beta AlphaLISA Primary Screen. THP-1 LPS/ATP IL-1B secretion, AlphaLISA, 16 h; active compounds read low. activity change, % at 57.5 µM. 4.7% of 360,000 active. AID 743279, 2014; in the data active = activity change below about -50%; inconclusive = mostly about -30% to -49%; note: % is set by controls: 0 for no effect and ±100 for the full control effect
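THP-1 cells pretreated 1 hr with compounds (up to 57.5 uM final), then stimulated with LPS (250 ng/mL final) plus ATP (1.25 mM final); secreted IL-1B measured by AlphaLISA after 16 hr, decreased signal indicating inhibition.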
ClpP mod – qHTS Assay for Activators of ClpP | ATP-dependent Clp protease proteolytic subunit (Bacillus subtilis (strain 168)), P80244 | purified B. subtilis ClpP, FRET peptide cleavage, 20 min | Potency, µM (highest dose often 57.5 µM), for the others: top-dose activity change, negative = active | 1.9% of 340,000 active | AID 651965, 2013; active = well fitted falling curve with a large enough effect; inconclusive = small, poorly fitted or top-dose-only effect; inactive = no such curve, though single readings can be large or run the other way; note: potency is the fitted concentration of half-maximal effect; the source files actives as falling curves though it sought activators and does not explain the sign; nearly all actives have a fitted effect of over 65% in size
Target sequence (P80244 whole entry, looked up): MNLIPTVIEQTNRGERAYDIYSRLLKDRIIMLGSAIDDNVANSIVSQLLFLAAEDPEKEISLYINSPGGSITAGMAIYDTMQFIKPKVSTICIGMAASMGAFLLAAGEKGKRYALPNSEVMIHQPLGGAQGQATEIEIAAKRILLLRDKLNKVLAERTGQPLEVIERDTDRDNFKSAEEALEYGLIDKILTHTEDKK
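ClpP 10 microg/mL final, pH 8 Tris/KCl buffer with BSA, glycerol, Tween-20; compound pinned in; FRET-FV substrate; RT 20 min; Ex320/Em430; ΔFRET vs ADEP 5.8 microM, DMSO, no enzyme.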
An asterisk follows results filed as active; i = inactive; ? = inconclusive; / = no result given; [ ] = another dose, or the depositor's remark. Unless noted, calls come from the whole dose curve; as a rule, active = well fitted inhibition curve with a large enough effect; inconclusive = small, poorly fitted or top-dose-only effect; inactive = flat fitted curve, though single readings scatter.

SMILES | TDP1 cell CPT | DRD3 agonist | DT40 TDP1 no CPT | D3 antag | IL-1B inflam inh | ClpP mod
O=C(NN=C1CCCC1)c1cc(Cl)cc(Cl)c1O | -9% | -1 | 12% | 2 | 8 | 4%
Cc1ccc(Cl)cc1N(C)C(=O)c1cc2ccc3cccnc3c2[nH]1 | 6.5µM* | -5 | 8.2µM* | / | / | -3%
CCn1c(C(=O)O)c(CC(=O)NC2CCCCCC2)c2ccccc21 | -1% | 7 | 7% | -89* | 20 | -1%
Nc1ccccc1C(=O)NCc1ccc(Cl)cc1 | 9% | 7 | -9% | 11 | -13 | 7.1µM*
CCOc1ncnc2c1sc1nc(C)cc(C)c12 | 11% | 1 | -24% | 1 | -18 | -3%
CCOC(=O)c1cccc(NC(=O)c2cc(C)nn2-c2ccccc2)c1 | -17% | -6 | ? | 0 | 57 | 2%
O=C(Nc1ccc(F)cc1F)c1cc2ccc3cccnc3c2[nH]1 | 2.9µM* | 1 | ? | / | / | -4%
COc1cccc(C2c3cc4c(cc3OC(N3CCOCC3)C2C)OCO4)c1O (configuration not stated) | -91% | 9 | 8.2µM* | ? | 0 | 8%
COC(=O)C[C@H]1c2cc(F)ccc2S(=O)(=O)N1c1ccc(N(C)C)cc1 | ? | 2 | 13µM* | 1 | 25 | -1%
CCCNC(=O)C1(C)CCN1C(=O)c1ccc(C(C)(C)C)cc1 (configuration not stated) | ? | -4 | 15µM* | -2 | 23 | 0%
O=C(N/N=C/c1cccs1)c1ccc2ncccc2c1 | 1% | -3 | -2% | -7 | -21 | -4%
CCOC(=O)c1[nH]c2ccccc2c1NC(=O)CC | -18% | -3 | -15% | -19 | 44 | 4%
COc1cccc2c1C(=N)c1c(O)c3c(c(O)c1C2=O)CC(O)(C(C)=O)CC3OC1CC(N)C(O)C(C)O1 (configuration not stated) | 0.16µM* | -12 | 0.18µM* | ? | -102* | 1%
Cc1cccc(N2CCN(C(=O)c3cccn4c(=O)c5cc(Cl)ccc5nc34)CC2C)c1 (configuration not stated) | 18µM* | -2 | ? | / | / | -14%
O=C(Nc1ccc(F)cc1)N(CCCN1CCOCC1)Cc1cc2cc3c(cc2[nH]c1=O)OCCO3 | 8.2µM* | 2 | ? | 0 | -16 | 25µM*
CN(C)C1=NC[C@H](Cc2ccccc2)N1CC1CCCCC1 | 13µM* | -1 | 12µM* | -19 | -11 | -4%
Cc1ccc(OCC(=O)N(C)C2CCCCC2)c([N+](=O)[O-])n1 | -1% | 4 | 3% | 34 | 9 | 0%
CN(C)c1ccc(C(CNS(=O)(=O)c2ccc([N+](=O)[O-])cc2)N2CCOCC2)cc1 (configuration not stated) | -18% | -5 | -18% | -6 | -16 | /
C=CCC(COCc1ccccc1)NS(=O)(=O)c1ccccc1Br (configuration not stated) | ? | 1 | ? | -7 | -9 | -1%
C(=C\n1nnc2ccccc21)/c1ccccn1 | -6% | -28 | -25% | 0 | -1 | -2%
COc1ccc(Cc2nc3ccc(C(=O)NCCc4ccccc4)cc3o2)cc1 | 26µM* | -28 | ? | / | / | -14%
CCC(C)[C@@H](CN(N=O)[C@@H](Cc1ccccc1)CN(C)N=O)N(CCc1ccccc1)N=O (some centres not stated) | 16µM* | -18 | 21µM* | 3 | -2 | 0%
O=C(NCCS(=O)(=O)N1CCN(c2ccccc2)CC1)C1CC1 | -5% | -6 | -8% | 10 | 12 | -2%
Cc1ccc(S(=O)(=O)/N=C2\C=C(NS(=O)(=O)c3ccccc3)C(=O)c3ccccc32)cc1 | 21µM* | -6 | 26µM* | -28 | 49 | /
Cc1ccc(N=C2C(=O)Nc3ccccc32)c(C)c1 | 4% | -7 | -4% | -19 | -7 | /
SMILES | TDP1 cell CPT | DRD3 agonist | DT40 TDP1 no CPT | D3 antag | IL-1B inflam inh | ClpP mod
Cc1ccc(OCC(=O)N(Cc2ccc(Cl)cc2)CC2CCCO2)cc1C (configuration not stated) | ? | 15 | ? | / | / | 0%
COc1ccc(N2CCN(C(=O)Cn3c(=O)c4cccn4c4cccnc43)CC2)cc1 | ? | -14 | -27% | 9 | 9 | -8%
CCn1c(CC(=O)Nc2ccc(Cl)c(Cl)c2)nnc1SCc1ccc(Cl)cc1 | -5% | -13 | -19% | 26 | -5 | -3%
Cc1ccc(S(=O)(=O)Cc2ccc(C(=O)N3CCCCC3C)cc2)cc1 (configuration not stated) | -28% | 11 | -26% | 2 | 17 | 2%
CC(C)(C)C(=O)Nc1ccc(N2CCN(C(=O)c3cccs3)CC2)cc1 | -7% | 0 | -23% | -10 | ? | 1%
CCc1ccc2[nH]c(=O)c(CN(CCCN3CCOCC3)C(=O)Nc3ccc(F)cc3)cc2c1 | ? | 2 | 13µM* | 24 | ? | -6%
CCN(CC)CCn1c2ccccc2c(=O)c2c(O)ccc(O)c21 | 7.3µM* | 3 | 21µM* | 3 | -3 | -3%
S=c1[nH]nc(-c2ccc(Cl)cc2)n1/N=C/C=C/c1ccco1 | ? | -3 | 21µM* | -80* | 12 | /
O=C(Nc1ccc(N2CCN(C(=O)c3ccco3)CC2)cc1)c1cccs1 | ? | 0 | -29% | 44 | -52* | 1%
CCN(CC)S(=O)(=O)c1cccc(-c2nnc(SCC(=O)c3cc(C)n(C4CC4)c3C)o2)c1 | ? | 11 | 16µM* | 20 | 6 | -2%
Nc1nnc(SCC(=O)OCC(=O)c2ccccc2Br)s1 | 26µM* | -27 | ? | -58* | -28 | 0%
CN(C[C@H](Cc1ccccc1)N(C[C@H](CC1CCCCC1)N(CCc1ccccc1)N=O)N=O)N=O | 26µM* | 7 | ? | 16 | 11 | 2%

From PubChem
